Compound activity as filed in PubChem BioAssay.
Pol eta inh-1: qHTS for Inhibitors of Polymerase Eta. DNA polymerase eta (Homo sapiens), Q9Y253. Potency, µM (series often up to 114 µM), most hits filed as inhibitors. actives 1.2% (n = 390,000). AID 588591, 2011. recombinant Pol eta, fluorescent DNA replication assay
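Pol eta at 10 nM preincubated with compounds 15 min at room temperature; reaction started with fluorescent substrate (50 nM final) and read kinetically at 0 and 10 min.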
Pol beta inh-1: qHTS Assay for Inhibitors of DNA Polymerase Beta | Potency, µM (titrated, usually from 114 µM), hits mostly inhibitors | P06746 | actives 1.3% (n = 340,000) | Pol beta primer extension/strand displacement, fluorescence kinetic
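Kinetic readout of DNA synthesis with strand displacement by Pol beta. Compound and 10 nM enzyme sit 15 min at room temperature; 50 nM substrate starts the reaction, read immediately and at 10 min.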
Pol kappa inh-1: qHTS for Inhibitors of Polymerase Kappa | actives 0.53% (n = 400,000) | AID 588579, 2011 | Potency, µM (highest dose often 107 µM), hits mostly inhibitors | DNA polymerase kappa (Homo sapiens), Q9UBT6 | purified Pol kappa, fluorescent DNA synthesis assay, 10 min
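Activity was followed as the change in fluorescence between reads at 0 and 10 min after starting the reaction with 50 nM substrate. Beforehand, 10 nM polymerase had been preincubated with compound for 15 min at room temperature.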
WRN helicase inh: qHTS for Inhibitors of WRN Helicase; WRN helicase unwinding, fluorescent forked duplex, kinetic; Potency, µM (titrated, usually from 114 µM), usual class: inhibitors; actives 0.46% (n = 360,000); AID 651768, 2012; further: nearly all actives have a fitted effect of over 55% in size
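Fluorescence dequenching readout, ex 525 nm/em 598 nm, kinetic mode: forked duplex DNA (100 nM final) with adjacent fluorophore and quencher unwound by WRN (20 nM final) with 2 mM ATP. Compound preincubation 15 min, room temperature.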
Pol iota inh: qHTS for Inhibitors of Polymerase Iota. actives 1% (n = 390,000). AID 588590, 2011. Pol iota fluorescent replication assay, 10 min. Potency, µM (doses to about 115 µM), actives largely listed as inhibitors. DNA polymerase iota (Homo sapiens), Q9UNA4
Target sequence (Q9UNA4 whole entry, looked up): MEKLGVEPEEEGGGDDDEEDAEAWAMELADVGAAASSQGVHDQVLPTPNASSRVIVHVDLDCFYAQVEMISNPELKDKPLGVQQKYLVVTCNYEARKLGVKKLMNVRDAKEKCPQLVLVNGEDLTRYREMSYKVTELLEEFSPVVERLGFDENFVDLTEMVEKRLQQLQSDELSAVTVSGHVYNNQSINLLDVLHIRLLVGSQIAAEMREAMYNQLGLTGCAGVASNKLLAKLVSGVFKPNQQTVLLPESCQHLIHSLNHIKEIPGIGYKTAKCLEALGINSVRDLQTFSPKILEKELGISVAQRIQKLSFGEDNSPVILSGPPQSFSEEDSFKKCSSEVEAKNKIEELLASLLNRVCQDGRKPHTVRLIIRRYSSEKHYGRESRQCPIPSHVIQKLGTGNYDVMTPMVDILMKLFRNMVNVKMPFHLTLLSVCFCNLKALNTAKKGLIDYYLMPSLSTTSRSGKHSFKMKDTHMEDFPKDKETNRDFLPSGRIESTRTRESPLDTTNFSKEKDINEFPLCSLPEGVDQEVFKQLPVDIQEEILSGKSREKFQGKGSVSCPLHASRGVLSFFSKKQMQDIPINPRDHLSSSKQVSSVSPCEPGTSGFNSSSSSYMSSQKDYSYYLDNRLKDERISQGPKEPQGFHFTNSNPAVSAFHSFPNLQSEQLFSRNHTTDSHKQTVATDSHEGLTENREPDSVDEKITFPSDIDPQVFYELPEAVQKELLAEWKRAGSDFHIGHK
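Pol iota at 10 nM preincubated 15 min with compounds at room temperature; reaction started with fluorescent substrate, 50 nM final. Fluorescence read kinetically at 0 and 10 min; buffer-only wells as negative control.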
PI5P4K alpha inh: qHTS for Inhibitors of phosphatidylinositol 5-phosphate 4-kinase (PI5P4K) | actives 1.2% (n = 330,000) | PI5P4Kalpha enzyme, ADP-Glo luminescence, 60 min; stronger effect = lower value | max response, %; active means max response of -50% or lower; inconclusive means between -30% and -50%; inactive means -30% or higher; further: value at the top dose of about 77 µM
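Compounds were pin-transferred onto PI5P4Kalpha and substrate in HEPES pH 7.4 buffer with EGTA, CHAPS and 5% DMSO. ATP (5 microM final) started the reaction, which ran 60 minutes at room temperature before ADP-Glo detection.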
Pol beta inh-2: Inhibitors of DNA Polymerase Beta: Hit validation. Potency, µM, hits mostly inhibitors. actives 87% (n = 250). shares compounds with Pol beta inh-1. Pol beta primer extension/strand displacement, fluorescence kinetic. AID 540280, 2011; calls by dose curve
Klenow inh: Inhibitors of DNA Polymerase Beta: Hit Validation in Klenow Fragment Assay; shares compounds with Pol beta inh-1; Klenow exo- polymerase counter-screen, fluorescent DNA substrate; activity change, negative = inhibition, % at 57.1 µM; 250 tested, under 10 active
HIV RT counter: Inhibitors of DNA Polymerase Beta: Hit Validation in HIV-RT Assay; 250 tested, under 10 active; activity % (negative = inhibition, positive = activation), % at 57.1 µM; AID 540301, 2011; shares compounds with Pol beta inh-1; HIV-1 RT polymerase activity, counter-screen
POLB valid: Inhibitors of DNA Polymerase Beta: Hit Validation in Radiolabeled Extension Assay. shares compounds with Pol beta inh-1. radiolabeled primer extension gel assay, phosphorimager. inhibition, % at 10 µM. actives 91% (n = 110);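 active means inhibition at 10 µM of 30% or more; inconclusive means no clear call, values can overlap the other calls; inactive means inhibition at 10 µM under 30%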
PGK validate: qHTS for inhibitors of Phosphogylcerate Kinase: Hit Validation Screen | Potency, µM (highest dose often 57.5 µM), hits mostly inhibitors | TbPGK coupled GAPDH assay, Kinase-Glo luminescence | shares compounds with Pol kappa inh-1 | AID 686980, 2013 | actives 79% (n = 500); further: nearly all actives have a fitted effect of over 65% in size
Pol iota confirm: qHTS for Inhibitors of Polymerase Iota: Confirmatory Assay for Cherry-picked Compounds; Pol iota primer extension, TAMRA/BHQ fluorescence; actives 77% (n = 1,500); AID 720496, 2013; shares compounds with Pol kappa inh-1; Potency, µM, usual class: inhibitors
Pol kappa inh-2: qHTS for Inhibitors of Polymerase Kappa: Confirmatory Assay for Cherry-picked Compounds. shares compounds with Pol eta inh-1. purified Pol-kappa, fluorescent strand-displacement substrate. Potency, µM, most hits filed as inhibitors. actives 76% (n = 920). AID 720501, 2013
Pol eta inh-2: qHTS for Inhibitors of Polymerase Eta: Confirmatory Assay for Cherry-picked Compounds | shares compounds with Pol eta inh-1 | Pol eta primer extension, TAMRA/BHQ fluorescence, 10 min | Potency, µM, most hits filed as inhibitors | actives 64% (n = 2,600)
Large screens that a line does not name were inactive (follow-up assays come after a bar, where shown). In the library only some 2.8% were active in any assay of this set; here they are far more common. Unless noted, the call rests on the fitted dose curve; in most records, active means well fitted curve in the direction sought with a large enough effect; inconclusive means small, poorly fitted or top-dose-only effect, or another doubt; inactive means no such curve, though single readings can be large; an effect the other way counts as inactive or inconclusive.

Cc1oc(CC(C)C)c(CN)c1C(=O)O	none (no result: PI5P4K alpha inh)
CCCSc1nnc(NC(=O)c2sc3nc(-c4cccs4)ccc3c2N)s1	Pol eta inh-1 79µM, Pol beta inh-1 18µM, WRN helicase inh inconclusive, Pol iota inh inconclusive (no result: PI5P4K alpha inh) | Pol beta inh-2 13 | Klenow inh inactive | HIV RT counter inactive | Pol iota confirm inconclusive | Pol kappa inh-2 19 | Pol eta inh-2 60
CN(C)CCNc1ncnc2c1ncn2[C@H]1CN(Cc2ccco2)C[C@@H](CO)O1	none (no result: Pol eta inh-1, Pol beta inh-1, Pol kappa inh-1, Pol iota inh)
Cc1ccc(/C=C/C(=O)N2CCc3ccccc32)o1	Pol eta inh-1 8.9µM, Pol beta inh-1 13µM, Pol kappa inh-1 inconclusive, WRN helicase inh inconclusive, Pol iota inh 35µM, PI5P4K alpha inh -75 | Pol beta inh-2 18 | Klenow inh inactive | HIV RT counter inactive | Pol iota confirm 67 | Pol eta inh-2 67
O=C(/C=C\c1ccco1)c1ccc(NC(=O)c2ccco2)cc1	Pol eta inh-1 inconclusive, Pol beta inh-1 10µM, Pol kappa inh-1 inconclusive, WRN helicase inh inconclusive, Pol iota inh 35µM, PI5P4K alpha inh -56 | Pol beta inh-2 35 | Klenow inh inactive | HIV RT counter inactive | POLB valid 78 | Pol iota confirm 67 | Pol eta inh-2 inconclusive
Cc1ccccc1N1CC(C(=O)Nc2ccc(S(=O)(=O)NCC3CCCO3)cc2)CC1=O (stereo unspecified)	none
CCN(CC)c1ccc(NC(=O)CCS(=O)(=O)c2ccc(Br)cc2)c(C)c1	Pol eta inh-1 14µM, Pol beta inh-1 7.1µM, Pol kappa inh-1 inconclusive, WRN helicase inh inconclusive, Pol iota inh 40µM | Pol beta inh-2 10 | Klenow inh inactive | HIV RT counter inconclusive | PGK validate 10µM | Pol iota confirm 47 | Pol kappa inh-2 7.5 | Pol eta inh-2 17
COc1ccccc1CNC(=O)CCCc1nnc2n(CC(C)C)c(=O)c3sccc3n12	none (no result: WRN helicase inh, PI5P4K alpha inh)
CCc1ccccc1NC(=O)CN1C(=O)c2ccccc2Sc2ncccc21	none (no result: WRN helicase inh, PI5P4K alpha inh)
Cc1cc(C)n2c(SC/C(O)=C(\C#N)c3nc4ccccc4[nH]3)nnc2n1	Pol eta inh-1 3.2µM, Pol beta inh-1 18µM, Pol kappa inh-1 45µM, WRN helicase inh inconclusive, Pol iota inh 11µM, PI5P4K alpha inh -81 | Pol beta inh-2 35 | Klenow inh inactive | HIV RT counter inactive | POLB valid 100 | Pol eta inh-2 76
CCCNC(=O)C1(C)CCN(C(=O)c2cc(C)nn2C(C)(C)C)C1 (stereo unspecified)	none (no result: Pol eta inh-1, Pol beta inh-1, Pol kappa inh-1, Pol iota inh)
O=C(CSc1ccsc1[N+](=O)[O-])N1CCN(c2ccc(Cl)cc2)CC1	Pol eta inh-1 28µM, Pol beta inh-1 14µM, Pol kappa inh-1 inconclusive, Pol iota inh 28µM, PI5P4K alpha inh -62 | Pol beta inh-2 40 | Klenow inh inactive | HIV RT counter inactive | Pol eta inh-2 inconclusive
COc1cc(CO)cc(Br)c1OCC(=O)Nc1cccc2ccccc12	none
CC1=NN(c2ccc(C)c(C)c2)C(=O)/C1=C\C=C\c1ccc([N+](=O)[O-])o1	Pol eta inh-1 40µM, Pol beta inh-1 7.1µM, Pol kappa inh-1 50µM, Pol iota inh 11µM, PI5P4K alpha inh -52 | Pol beta inh-2 32 | Klenow inh inactive | HIV RT counter inactive | POLB valid 99 | Pol iota confirm 42 | Pol eta inh-2 54
